Data published in PubChem BioAssay AID620 (Sanford-Burnham Center for Chemical Genomics, 2007).
In all, about 87,000 compounds went through this assay and about 360 (0.41%) were called active. What follows is part of a selection rich in actives, with near analogues and random picks from the rest. Unmarked numbers belong to inactive results. No stated cut-off is given here; in the data, active means cytotoxicity above about 50%; inactive means the rest.

assay: cytotoxicity in HT1080 fibrosarcoma cells, cell-based, fluorescence readout (AID 620); settings: HT1080 viability, at 10 µM, hits give high values;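 further: cells exposed to compound overnight then 4 h with Alamar Blue; 0% = vehicle DMSO and 100% = killing control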

In order of falling cytotoxicity:
1. Brc1ccc(C2C3=C(Nc4ncnn42)c2ccccc2OC3c2ccncc2)cc1 (stereo not drawn)  44.4%
2. CCCSc1ccc2nc(NC(=O)OC)[nH]c2c1  40%
3. Cc1ccc(C2CC(=O)Nc3cc4c(cc32)OCO4)o1 (stereo not drawn)  40%
4. CCOC(=O)c1ccccc1NS(=O)(=O)c1ccccc1  37%
5. Cn1c(SCc2ccccc2Cl)nc2ccccc21  30.7%
6. COc1ccc(-c2cn3cc(C)ccc3n2)cc1OC  23%
7. COc1ccc(Nc2nc(N3CCCC3)c3ccccc3n2)cc1  19.5%
8. COc1ccc(-c2cn3ccccc3n2)cc1OC  14.9%
9. Fc1ccc(C2C3=C(Nc4ncnn42)c2ccccc2OC3c2ccncc2)cc1 (stereo not drawn)  14.5%
10. N#Cc1cccc(Cn2nnc(-c3ccccc3)n2)c1  13.7%
11. O=C1CC(c2cccs2)c2cc3c(cc2N1)OCO3 (stereo not drawn)  13.7%
12. COc1ccc(-c2nc(-c3ccccc3)c(-c3cc([N+](=O)[O-])ccc3C)[nH]2)cc1O  10.8%
13. Cc1ccc(C2CC(=O)Nc3cc4c(cc32)OCCO4)s1 (stereo not drawn)  7.9%
14. CCOC(=O)c1ccccc1NS(=O)(=O)c1ccc(C)cc1  6.9%
15. COC(=O)CSc1nnc(CNS(=O)(=O)c2ccc(C)cc2)n1C  6.8%
16. CN(C)/C=C(\C(=O)c1ccc(Cl)cc1)c1nnnn1-c1ccc(Cl)cc1  5.8%
17. O=C1CC(c2ccncc2)c2cc3c(cc2N1)OCCO3 (stereo not drawn)  5.6%
18. CCNc1nc(NCC)nc(N2CC(=O)N(CC(=O)OCC)C2=N)n1  4.9%
19. CCCCOc1ccc(S(=O)(=O)Nc2cc(OC)ccc2OC)cc1  4.8%
20. COc1ccccc1NC(=O)N(Cc1ccco1)Cc1cc2cc(C)cc(C)c2[nH]c1=O  3.9%
21. COc1ccc2nc(NCCO)[nH]c2c1  3.7%
22. Cc1nc2ccc(NC(=O)c3ccc(Cl)c(NC(=O)c4cccs4)c3)cc2s1  3.4%
23. O=C(CSCCc1ccccn1)Nc1ccccn1  3.4%
24. O=C(NCC(c1cccnc1)N1CCN(c2ccccc2)CC1)OCc1ccccc1 (stereo not drawn)  3.4%
25. O=S(=O)(Nc1cccnc1)c1cccc(C(F)(F)F)c1  2.9%
26. COc1ccc(NS(=O)(=O)c2cc(C)ccc2C)cc1  2.8%
27. COC(=O)COc1ccc(S(=O)(=O)Nc2cc(OC)ccc2OC)cc1  2.6%
28. CCC1CCCN1Cn1cnc2c([nH]c3ccccc32)c1=O (stereo not drawn)  2.5%
29. COc1cccc(OCC(=O)Nc2c(C(=O)Nc3ccc(OC)cc3OC)oc3ccccc23)c1  2.3%
30. COc1ccc(S(=O)(=O)N2CCN(S(=O)(=O)c3ccc4c(c3)OCCO4)CC2)cc1  2.3%
31. CC(=O)c1ccc(OC(C)C)c(CN2CCCCC2)c1  1.8%
32. O=C1C2ON(c3ccc(Br)cc3)C(c3cccnc3)C2C(=O)N1C1CCCCC1 (stereo not drawn)  1.2%
33. COc1cccc(C2CC(=O)Nc3cc4c(cc32)OCCO4)c1OC(C)C (stereo not drawn)  0.6%
34. CC1=NN(S(=O)(=O)c2ccc(F)cc2)C(=O)c2ccccc2O1  0.4%
35. CCOC(=O)c1c(C)[nH]c(C(=O)COC(=O)CNC(=O)C2CCCCC2)c1C  0.3%
36. Cc1cc(C)n(/N=C\c2c(O)ccc3ccccc23)c(=O)c1C(N)=O  0%
37. COc1ccccc1Oc1ccc(S(=O)(=O)N2CCOCC2)cc1S(=O)(=O)N1CCOCC1  -0.3%
38. Cc1ccc(Nc2nc(N3CCOCC3)c3ccccc3n2)cc1  -0.4%
39. COc1cccc(-c2nnc(SCC(N)=O)n2-c2ccc(Cl)cc2)c1  -0.4%
40. COc1cc2c(cc1OC)C(c1cccc(OC)c1OC)CC(=O)N2 (stereo not drawn)  -0.5%
41. COc1ccc2nc3oc(C(=O)N4CCN(c5ccccc5F)CC4)cc3cc2c1  -0.7%
42. Cc1ccc2cc(-c3noc(C4CCCCC4)n3)c(=O)[nH]c2c1  -0.9%
43. CNC(=O)[C@@]1(C)C=C[C@@H](Cc2ccccc2)N1C(=O)OC  -1%
44. O=S(=O)(c1cccc(-c2nc3ccccc3s2)c1)N1CCOCC1  -1%
45. O=C(Cc1cn2ccsc2n1)OCc1nc2ccccc2s1  -1.1%
46. COc1ccc(Cl)cc1NS(=O)(=O)c1ccc(S(=O)(=O)N2CCCC2)cc1  -1.1%
47. O=C(N1CCOCC1)n1nnc2ccccc21  -1.4%
48. CCn1c(SCC(=O)Nc2ccccc2)nc2c1c(=O)n(C)c(=O)n2C  -1.6%
49. O=C(Nc1cccc(-c2cc3ccccc3oc2=O)c1)c1ccc(Br)o1  -1.6%
50. Cc1cc(C)c(C#N)c(SCC(=O)Nc2ccc3c(c2)OCO3)n1  -1.7%
51. Cc1onc(-c2ccccc2)c1C(=O)Nc1cccc(C#N)c1  -1.8%
52. COc1ccc(NS(=O)(=O)c2cc(C(=O)O)ccc2C)cc1  -2.1%
53. COc1ccc(Cl)cc1NS(=O)(=O)c1ccc(OC)c(OC)c1  -2.2%
54. OC(CNCCc1ccccc1)c1ccccc1 (stereo not drawn)  -2.3%
55. CCOC(=O)N1CCC(NC(=O)C2CCCN(S(=O)(=O)c3ccc4c(c3)oc(=O)n4C)C2)CC1 (stereo not drawn)  -2.4%
56. COCCCNC(=O)CCCC(=O)NCCCOC  -2.4%
57. CCc1ccc2c(c1)[C@]1(C(=O)N2)[C@@H]2C(=O)N(Cc3ccccc3)C(=O)[C@@H]2[C@@H]2CCCN21  -2.5%
58. Cc1cccc(N(C(=O)Nc2ccccc2)C2=NCC(C)S2)c1 (stereo not drawn)  -2.6%
59. Cn1c(=O)c2c(nc(Br)n2CC(=O)c2cccs2)n(C)c1=O  -2.7%
60. CCOC(=O)N1CCN(c2c(N3CCN(c4ccccn4)CC3)c(=O)c2=O)CC1  -3%
61. COc1ccc(C)c(S(=O)(=O)Nc2ccc(OCC(=O)O)cc2)c1  -3.4%
62. O=C1C(Cl)=C(Nc2ccccc2O)C(=O)N1c1ccccc1  -3.8%
63. COc1ccc(-c2nc3ccccc3s2)cc1O  -4%
64. O=S(=O)(N1CCOCC1)n1nnc2ccccc21  -4.1%
65. O=C(C1CCC(CNc2c(N3CCCCC3)c(=O)c2=O)CC1)N1CCCCC1 (stereo not drawn)  -4.8%
66. Cc1cc(NC(=O)CSc2nnc(-c3cccnc3)n2C)no1  -4.9%
67. CCCCCCC(C)n1[nH]c(=O)c2c(C)cc(=O)[nH]c21 (stereo not drawn)  -5%
68. COc1ccc(NC(=O)CCN2CCN(S(=O)(=O)c3ccc(Cl)cc3)CC2)cc1  -5.2%
69. COc1ccc2nc(NC(=O)c3cc(C)oc3C)sc2c1  -5.9%
70. O=C(NCc1ccccc1)C1CCN(S(=O)(=O)N2CCCCCC2)CC1  -5.9%
71. CCOC(=O)C1Cc2ccccc2CN1 (stereo not drawn)  -7.6%
72. COc1ccccc1NC(=O)N(Cc1ccco1)Cc1cc2cccc(C)c2[nH]c1=O  -8%
73. CCn1c(SCc2ccccc2)nnc1-c1ccc(S(=O)(=O)N2CCCCC2)cc1  -8.1%
74. COc1ccc(OCC(=O)Nc2nc3ccccc3[nH]2)cc1  -8.8%
75. O=C(COc1cccc2ccccc12)N1CCN(c2ccccn2)CC1  -9%
76. COc1ccc(CC2C(=O)OC(C)(C)OC2=O)cc1  -9.2%
77. COc1ccc(OC)c(-n2nnnc2SCC(=O)Nc2ccc(C(=O)N3CCCCC3)cc2)c1  -11.6%
78. CCOc1ccc2nc(NCCO)[nH]c2c1  -12%
79. CC(=O)Oc1ccc(C)cc1-n1nc2ccccc2n1  -18.3%
80. CCOC(=O)C1=C(C)N(CCCC(=O)O)C(=O)NC1c1ccccc1OC(=O)c1cccs1 (stereo not drawn)  -19.7%
81. COC(=O)CNC(=O)[C@@]1(C)C=C[C@@H](Cc2ccccc2)N1C(C)=O  -25%

In the case of `COc1ccc(-c2c/c(=N\c3nc(-c4ccccc4)c(C)s3)c3ccccc3o2)cc1O`, the cytotoxicity is reported as 60% (active).
With `COC(=O)CNC(=O)[C@@]1(C)C=C[C@@H](Cc2ccccc2)N1C(=O)OC` the cytotoxicity was 89.9% (active).
With `COc1ccccc1NC(=O)N(Cc1ccco1)Cc1cc2ccc(C)c(C)c2[nH]c1=O` the cytotoxicity was 58.4% (active).
For `COc1ccc(NS(=O)(=O)c2cc(OC)ccc2NC(=O)c2cc(C)oc2C)cc1`, the cytotoxicity was 54% (active).
In the case of `COc1ccc(NS(=O)(=O)c2cc(C)ccc2NC(=O)c2cc(C)oc2C)cc1`, the cytotoxicity is reported as 67.9% (active).
In the case of `Cc1ccc(Oc2ccc(S(=O)(=O)N3CCOCC3)cc2C(N)=O)c(-n2nc3ccccc3n2)c1`, the cytotoxicity is reported as 53.4% (active).
With `Clc1ccc2c(c1)C1=C(C(c3ccncc3)O2)C(c2ccc(Br)cc2)n2ncnc2N1` (stereo not drawn) the cytotoxicity was 50.7% (active).
For `COc1ccc(S(=O)(=O)Nc2cc(Cl)ccc2OC)cc1`, the cytotoxicity was 70.9% (active).
With `CCOC(=O)c1ccccc1NS(=O)(=O)c1ccc(OCC)cc1` the cytotoxicity was 55.2% (active).
For `CCOc1ccc(S(=O)(=O)Nc2cc(OC)ccc2OC)cc1`, the cytotoxicity was 59.8% (active).
For `COc1ccc(S(=O)(=O)N2N=C(C)Oc3ccccc3C2=O)cc1`, the cytotoxicity was 60.3% (active).
For `CCCOc1ccc2nc(NC(=O)OC)[nH]c2c1`, the cytotoxicity was 64.1% (active).
In the case of `C=CCOc1ccc2nc(NC(=O)OC)[nH]c2c1`, the cytotoxicity is reported as 62.3% (active).
In the case of `COc1ccc(-c2cn3cc(Cl)ccc3n2)cc1OC`, the cytotoxicity is reported as 98.8% (active).
For `CC(C)Oc1ccccc1C1CC(=O)Nc2cc3c(cc21)OCCO3` (stereo not drawn), the cytotoxicity was 70.5% (active).
For `COc1ccccc1C1CC(=O)Nc2cc3c(cc21)OCCO3` (stereo not drawn), the cytotoxicity was 52.2% (active).
For `CC(C)Oc1ccccc1C1CC(=O)Nc2cc3c(cc21)OCO3` (stereo not drawn), the cytotoxicity was 67.4% (active).
